# Source: paper PMC8384837, “Expanding the binding specificity for RNA recognition by a PUF domain”
# Residue numbers refer to the chain shown, from its start.
# Columns and labels:
# Assay in all cases: yeast three-hybrid, YBZ-1, SC-Leu-His + 0.5 mM 3-AT, 4 days
# Conditions in all cases: tags: N-Gal4 AD-HA kept; label: inside an RPR1-promoter hybrid RNA with tandem MS2 sites; ssRNA
# [1] = biological target: T1, PUM1 PUF domain R6-LWS (Homo sapiens, UniProt Q14671 828-1176, N1043L;Y1044W;Q1047S)
# T1 sequence: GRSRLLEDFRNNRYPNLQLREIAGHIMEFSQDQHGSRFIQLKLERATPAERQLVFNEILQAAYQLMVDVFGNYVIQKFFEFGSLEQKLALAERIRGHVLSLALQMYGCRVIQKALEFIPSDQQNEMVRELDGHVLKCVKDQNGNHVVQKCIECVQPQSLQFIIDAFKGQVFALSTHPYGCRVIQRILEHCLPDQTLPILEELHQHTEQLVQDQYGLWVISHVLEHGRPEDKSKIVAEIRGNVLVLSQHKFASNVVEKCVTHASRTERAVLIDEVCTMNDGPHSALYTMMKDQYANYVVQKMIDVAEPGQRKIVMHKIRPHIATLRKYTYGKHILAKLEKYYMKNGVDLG
# Procedure, shortened: (§1)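 Each repeat of the Pumilio-1 PUF domain was randomized at its three base-contacting residues, and these libraries were co-expressed from a centromeric plasmid with matching RNA elements in strain YBZ-1. After four days on SC-Leu (input) or SC-Leu-His + 0.5 mM 3-AT (selection), the repeat regions were PCR-amplified and Illumina-sequenced. The interaction score compares variant frequency between input and selection as a log change, computed in log2 with a pseudocount of 1 for absent variants.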
# [2] = biological target: PUM1 PUF domain R5-WHG (Homo sapiens, UniProt Q14671 828-1176, C1007W;R1008H;Q1011G)
# Procedure, shortened: as §1
# [3] = biological target: PUM1 PUF domain R5-GRH (Homo sapiens, UniProt Q14671 828-1176, C1007G;Q1011H)
# Procedure, shortened: as §1
# [4] = biological target: PUM1 PUF domain R5-DIR (Homo sapiens, UniProt Q14671 828-1176, C1007D;R1008I;Q1011R)
# Procedure, shortened: as §1
# [5] = biological target: PUM1 PUF domain R3-GRA (Homo sapiens, UniProt Q14671 828-1176, C935G;Q939A)
# Procedure, shortened: as §1
# [6] = biological target: PUM1 PUF domain R8-NYP (Homo sapiens, UniProt Q14671 828-1176, Q1126P)
# Procedure, shortened: as §1
# [7] = biological target: T2, PUM1 PUF domain R6-MFR (Homo sapiens, UniProt Q14671 828-1176, N1043M;Y1044F;Q1047R)
# T2 sequence: T1 sequence with L216M, W217F, S220R
# Procedure, shortened: as §1
# [8] = biological target: T3, PUM1 PUF domain R6-NYL (Homo sapiens, UniProt Q14671 828-1176, Q1047L)
# T3 sequence: T1 sequence with L216N, W217Y, S220L
# Procedure, shortened: as §1
# [9] = biological target: PUM1 PUF domain R8-CHK (Homo sapiens, UniProt Q14671 828-1176, N1122C;Y1123H;Q1126K)
# Procedure, shortened: as §1
# [10] = biological target: PUM1 PUF domain R3-RCA (Homo sapiens, UniProt Q14671 828-1176, C935R;R936C;Q939A)
# Procedure, shortened: as §1
sequence,measurement,setting,value
GGCUAGAACUAGUGGAUCCCCCGGCGCCCGGCGGCUCGAGCCCGGGUAAGUGAAAAUAGUCUGCAUGCCGCCGGGCGCCAUGCCUGCAGGUCGACUCUAGAAAACAUG,binding signal,[1],4.85 log2 enrichment (interaction score)
GGCUAGAACUAGUGGAUCCCCCGGCGCCCGGCGGCUCGAGCCCGGGUAAGUGUCAAUAGUCUGCAUGCCGCCGGGCGCCAUGCCUGCAGGUCGACUCUAGAAAACAUG,binding signal,[2],2.14 log2 enrichment (interaction score)
same,binding signal,[3],2.47 log2 enrichment (interaction score)
same,binding signal,[4],3.11 log2 enrichment (interaction score)
GGCUAGAACUAGUGGAUCCCCCGGCGCCCGGCGGCUCGAGCCCGGGUAAGUGUAAGUAGUCUGCAUGCCGCCGGGCGCCAUGCCUGCAGGUCGACUCUAGAAAACAUG,binding signal,[5],1.12 log2 enrichment (interaction score)
GGCUAGAACUAGUGGAUCCCCCGGCGCCCGGCGGCUCGAGCCCGGGUAAGUGUUAAUAGUCUGCAUGCCGCCGGGCGCCAUGCCUGCAGGUCGACUCUAGAAAACAUG,binding signal,[2],4.56 log2 enrichment (interaction score)
same,binding signal,[3],4.85 log2 enrichment (interaction score)
GGCUAGAACUAGUGGAUCCCCCGGCGCCCGGCGGCUCGAGCCCGGGUAAGUGUAAAUAGUCUGCAUGCCGCCGGGCGCCAUGCCUGCAGGUCGACUCUAGAAAACAUG,binding signal,[5],2.35 log2 enrichment (interaction score)
same,binding signal,[6],3.16 log2 enrichment (interaction score)
same,binding signal,[3],3.97 log2 enrichment (interaction score)
same,binding signal,[7],6.1 log2 enrichment (interaction score)
same,binding signal,[8],5.52 log2 enrichment (interaction score)
same,binding signal,[1],6 log2 enrichment (interaction score)
GGCUAGAACUAGUGGAUCCCCCGGCGCCCGGCGGCUCGAGCCCGGGUAAGCGUAAAUAGUCUGCAUGCCGCCGGGCGCCAUGCCUGCAGGUCGACUCUAGAAAACAUG,binding signal,[9],3.49 log2 enrichment (interaction score)
GGCUAGAACUAGUGGAUCCCCCGGCGCCCGGCGGCUCGAGCCCGGGUAAGUGUAAUUAGUCUGCAUGCCGCCGGGCGCCAUGCCUGCAGGUCGACUCUAGAAAACAUG,binding signal,[5],0.97 log2 enrichment (interaction score)
same,binding signal,[10],3.42 log2 enrichment (interaction score)
GGCUAGAACUAGUGGAUCCCCCGGCGCCCGGCGGCUCGAGCCCGGGUAAGUGUGAAUAGUCUGCAUGCCGCCGGGCGCCAUGCCUGCAGGUCGACUCUAGAAAACAUG,binding signal,[2],2.58 log2 enrichment (interaction score)
